In PubChem BioAssay AID434961 (Broad Institute, 2010) one finds inhibition data, which are given here for 31 compounds.

The whole screen tested about 7,700 compounds, of which about 15 (0.2%) were called active. Inconclusive results (about 6%) are left out. This is one part of a sample in which actives are shown more often than they occur. Values without a mark were called inactive.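 How the source made its calls: active means more than half of replicate wells with inhibition above about 18% (limit read from the data, passing the limit was not always enough); inconclusive means exactly half of replicate wells above that limit; inactive means fewer than half of replicates above it.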

By inhibition is commonly meant the drop in the measured response relative to a control, in per cent.

The target in this assay is Regulator of chromosome condensation (Homo sapiens) + GTP-binding nuclear protein Ran (Homo sapiens) + Importin subunit beta-1 (Homo sapiens) (UniProt P18754+P62826+Q14974). Briefly: inhibitors of Ran–importin-beta complex formation, primary screen, biochemical, CFP-Ran/YFP-importin-beta FRET, RCC1, cell-free (AID 434961).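 Further: 0% = DMSO wells and 100% inhibition = RanGDP control wells on each plate.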 Conditions: hits give high values, concentration not given here.
Consider `COc1ccc(CN(C)C[C@@H]2OCCCC[C@H](C)Oc3ccc(NC(=O)Nc4c(C)noc4C)cc3C(=O)N([C@H](C)CO)C[C@@H]2C)cc1`, for which the inhibition was 0.0847%.

Turning to `C[C@H](CO)N1C[C@H](C)[C@H](CN(C)C)Oc2ccc(NS(C)(=O)=O)cc2C1=O`, the inhibition was 4.53%.

`C[C@H]1CN([C@@H](C)CO)C(=O)Cc2cc(NC(=O)C3CC3)ccc2O[C@H]1CN(C)Cc1ccc(Cl)c(Cl)c1`: the inhibition was 7.64%.

Consider `Cc1noc(C)c1NC(=O)Nc1ccc2c(c1)CC(=O)N([C@@H](C)CO)C[C@H](C)[C@@H](CN(C)S(=O)(=O)c1cccs1)O2`, for which the inhibition was 0.0231%.

Turning to `C[C@H](CO)N1C[C@H](C)[C@@H](CN(C)C(=O)NC2CCCCC2)Oc2c(NS(=O)(=O)c3ccccc3)cccc2C1=O`, the inhibition was 1.49%.

In the case of `COc1ccc(CN(C)C[C@H]2Oc3ccc(NC(=O)Nc4ccc(C(F)(F)F)cc4)cc3C(=O)N([C@@H](C)CO)C[C@@H]2C)cc1`, the inhibition was -6.63%.

Take `Cc1noc(C)c1S(=O)(=O)Nc1cccc2c1O[C@H](CN(C)C(=O)NC1CCCCC1)[C@H](C)CN([C@@H](C)CO)C2=O`: the inhibition is -6.51%.

`C[C@@H]1CN([C@@H](C)CO)C(=O)c2cccc(NC(=O)c3ccncc3)c2O[C@H]1CN(C)S(=O)(=O)c1cccs1`: the inhibition was 0.118%.

For the compound `CNC[C@@H]1OCCCC[C@@H](C)Oc2ccc(N)cc2C(=O)N([C@H](C)CO)C[C@H]1C`, the inhibition is 0.828%.

In the case of `C[C@@H]1CN([C@@H](C)CO)C(=O)c2cccc(NS(C)(=O)=O)c2O[C@@H]1CN(C)Cc1ccncc1`, the inhibition is 0.304%.

As for `CC(C)NC(=O)N(C)C[C@@H]1Oc2c(NS(=O)(=O)c3ccccc3)cccc2C(=O)N([C@H](C)CO)C[C@H]1C`, the inhibition is 4.93%.

Regarding `C[C@@H]1CN([C@H](C)CO)C(=O)Cc2cc(N(C)C)ccc2O[C@H]1CN(C)Cc1ccc(C(F)(F)F)cc1`, the inhibition was -0.721%.

With `Cc1noc(C)c1NC(=O)N(C)C[C@@H]1Oc2ccc(N(C)C)cc2CC(=O)N([C@H](C)CO)C[C@H]1C`, the inhibition is 24.7% (active).

Turning to `CNC[C@H]1Oc2ccc(NC(=O)Cc3ccccc3)cc2C(=O)N([C@H](C)CO)C[C@@H]1C`, the inhibition is -10.8%.

For `Cc1noc(C)c1NC(=O)N(C)C[C@@H]1Oc2c(NS(C)(=O)=O)cccc2C(=O)N([C@H](C)CO)C[C@H]1C`, the inhibition was -0.0899%.

Take `C[C@H]1CN([C@@H](C)CO)C(=O)c2cccc(NS(=O)(=O)c3cn(C)cn3)c2O[C@@H]1CN(C)C`: the inhibition is 0.914%.

Consider `COC(=O)N(C)C[C@H]1OCc2cn(nn2)CCCC(=O)N([C@H](C)CO)C[C@@H]1C`, for which the inhibition is -1.56%.

As for `C[C@@H]1CN([C@H](C)CO)C(=O)Cc2cc(NC(=O)Cc3ccccc3)ccc2O[C@@H]1CN(C)S(=O)(=O)c1cccs1`, the inhibition was -2.73%.

As for `C[C@@H]1CCCCO[C@H](CN(C)C(=O)Nc2ccccc2)[C@@H](C)CN([C@H](C)CO)C(=O)c2cc(NC(=O)Cc3ccccc3)ccc2O1`, the inhibition was 0.496%.

Turning to `C[C@H](CO)N1C[C@H](C)[C@@H](CN(C)C(=O)NC2CCCCC2)Oc2ccc(N(C)C)cc2C1=O`, the inhibition is 3.39%.

In the case of `COc1ccc(CN(C)C[C@@H]2Oc3c(NS(=O)(=O)c4cn(C)cn4)cccc3C(=O)N([C@H](C)CO)C[C@@H]2C)cc1`, the inhibition was -1.87%.

As to `C[C@@H]1CCCCO[C@H](CN(C)Cc2ccncc2)[C@H](C)CN([C@H](C)CO)C(=O)c2cc(NS(C)(=O)=O)ccc2O1`, the inhibition is 0.0179%.

Regarding `C[C@H](CO)N1C[C@H](C)[C@@H](CN(C)C(=O)Nc2ccc(F)cc2)Oc2c(NS(=O)(=O)c3ccc(Cl)cc3)cccc2C1=O`, the inhibition is 2.75%.

`Cc1noc(C)c1NC(=O)N(C)C[C@H]1Oc2ccc(N(C)C)cc2CC(=O)N([C@@H](C)CO)C[C@H]1C`: the inhibition was -0.258%.

As for `C[C@@H]1CN([C@H](C)CO)C(=O)Cc2cc(NS(=O)(=O)c3cn(C)cn3)ccc2O[C@H]1CN(C)CC1CC1`, the inhibition is 1.45%.

With `C[C@H](CO)N1C[C@H](C)[C@H](CN(C)S(=O)(=O)c2cn(C)cn2)Oc2ccc(N(C)C)cc2CC1=O`, the inhibition is -2.21%.

For the compound `C[C@@H]1CN([C@H](C)CO)C(=O)Cc2cc(NC(=O)Nc3ccccc3)ccc2O[C@H]1CN(C)CC1CC1`, the inhibition is -1.7%.

Take `Cc1noc(C)c1NC(=O)N(C)C[C@@H]1Oc2ccc(NS(=O)(=O)c3cccs3)cc2C(=O)N([C@H](C)CO)C[C@@H]1C`: the inhibition was -1.63%.

On to `CNC[C@@H]1Oc2c(N)cccc2C(=O)N([C@H](C)CO)C[C@@H]1C`, for which the inhibition was -1.12%.

In the case of `C[C@@H]1CN([C@@H](C)CO)C(=O)c2cc(NC(=O)CCCN(C)C)ccc2O[C@@H](C)CCCCO[C@H]1CN(C)Cc1ccc2c(c1)OCO2`, the inhibition is 7.22%.

Regarding `C[C@@H]1CN([C@@H](C)CO)C(=O)Cc2cc(NC(=O)c3ccncc3)ccc2O[C@H]1CN(C)C(=O)Nc1ccccc1`, the inhibition was 3.73%.
